Experimental data as given in paper PMC4336329 (PLoS ONE, 2015).
About 14,000 (4.5%) of roughly 310,000 compounds showed an effect of 50% or more. The effect is printed as a negative number. The list comes from a sample in which strong results are over-represented; it also holds similar structures and randomly drawn compounds.

Target: human ether-à-go-go-related gene (hERG) potassium channel (human, UniProt Q12809)
Experiment: primary screen, population patch clamp on CHO cells stably expressing hERG; higher = less effect of the substance
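Note: peak tail current of the secondary pulse compared with the same well before compound.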

Chain of human ether-à-go-go-related gene (hERG) potassium channel (Q12809 whole entry, looked up): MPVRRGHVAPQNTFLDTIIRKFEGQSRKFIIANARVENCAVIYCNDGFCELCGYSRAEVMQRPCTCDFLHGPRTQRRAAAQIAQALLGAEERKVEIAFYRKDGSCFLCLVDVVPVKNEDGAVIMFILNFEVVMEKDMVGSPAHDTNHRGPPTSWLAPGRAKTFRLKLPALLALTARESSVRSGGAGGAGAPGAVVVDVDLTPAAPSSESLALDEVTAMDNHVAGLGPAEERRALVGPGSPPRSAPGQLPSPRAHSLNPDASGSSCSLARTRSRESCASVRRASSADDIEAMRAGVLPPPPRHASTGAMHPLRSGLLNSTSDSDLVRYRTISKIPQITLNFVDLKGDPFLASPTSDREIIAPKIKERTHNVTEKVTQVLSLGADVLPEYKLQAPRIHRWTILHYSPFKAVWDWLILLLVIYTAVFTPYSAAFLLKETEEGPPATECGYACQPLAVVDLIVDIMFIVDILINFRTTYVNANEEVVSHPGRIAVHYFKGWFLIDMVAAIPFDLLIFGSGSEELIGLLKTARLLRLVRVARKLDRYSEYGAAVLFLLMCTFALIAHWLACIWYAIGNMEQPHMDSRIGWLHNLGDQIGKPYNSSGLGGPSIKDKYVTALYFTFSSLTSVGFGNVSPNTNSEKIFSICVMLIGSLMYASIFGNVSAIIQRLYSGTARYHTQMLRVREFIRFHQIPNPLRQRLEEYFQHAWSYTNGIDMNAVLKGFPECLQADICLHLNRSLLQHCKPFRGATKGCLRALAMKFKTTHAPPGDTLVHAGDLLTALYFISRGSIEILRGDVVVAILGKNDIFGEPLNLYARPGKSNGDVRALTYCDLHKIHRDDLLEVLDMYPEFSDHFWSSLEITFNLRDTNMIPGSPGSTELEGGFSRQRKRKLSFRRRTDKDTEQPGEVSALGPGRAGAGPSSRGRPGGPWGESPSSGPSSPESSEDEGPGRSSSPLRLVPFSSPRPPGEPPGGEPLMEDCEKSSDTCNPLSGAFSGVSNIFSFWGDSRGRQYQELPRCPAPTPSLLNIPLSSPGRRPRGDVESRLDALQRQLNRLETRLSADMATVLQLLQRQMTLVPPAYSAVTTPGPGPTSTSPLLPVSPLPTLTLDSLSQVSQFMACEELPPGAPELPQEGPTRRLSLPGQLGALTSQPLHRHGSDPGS

SMILES | hERG current change (%, negative = inhibition) at 10uM [%]
CCCCNC(C(=O)Nc1cccc(S(=O)(=O)N2CCOCC2)c1)c1ccccc1 (stereo not drawn) | -50.7
COc1ccc(C(CNC(=O)COc2ccccc2OC)N2CCCCC2)cc1 (stereo not drawn) | -19.5
CC1(c2nnc(-c3ccccc3)o2)CC(c2ccc([N+](=O)[O-])cc2)=NO1 (stereo not drawn) | 4.53
COc1cc(/C=C/C(=O)Nc2ccccc2C(F)(F)F)cc(OC)c1OC | -5.76
COC(=O)C1=C(C(=O)OC)[C@@H]2N(Cc3ccccc3)c3ccccc3[C@@]23C[C@@H](C(=O)OC)N(C(=O)NC(C)(C)C)C3=N1 | -11.7
CC(C)CNc1ncnc2c1sc1nc(N3CCOCC3)c3c(c12)CC(C)(C)OC3 | -4.77
Cc1ccc(OCCn2cnc3c2c(=O)n(C)c(=O)n3C)cc1 | 20
O=C(CN1CCOCC1)Nc1ccc(Cl)cn1 | 20.6
CCOC(=O)C1CCCN(C/C=C/c2ccccc2[N+](=O)[O-])C1 (stereo not drawn) | -68.2
Cc1c(C(=O)N2CCCC2)nnn1-c1nonc1N | 8.67
CCC1CSC(Nc2ccc(C(=O)/C=C/c3ccc(Br)cc3)cc2)=N1 (stereo not drawn) | 0.372
Cc1cc(NC(=O)c2ccc(Cl)cc2)cc(C)c1OCC(=O)N1CCOCC1 | -52.4
O=C(CN1CCOCC1)N/N=C/c1ccco1 | 17.1
Nc1nc(COC(=O)C2CC(=O)N(Cc3ccccc3)C2)nc(Nc2ccccc2)n1 (stereo not drawn) | -51.9
Clc1ccccc1CSc1nnc(-c2ccncc2)o1 | -14
CC(C(=O)NC1CCCC1)N1CCN(Cc2ccccc2)CC1 (stereo not drawn) | 28.6
Cc1cc(C)cc(NC(=S)N(CCN2CCCCC2)Cc2ccco2)c1 | -74.4
NC(=O)COC(=O)c1sc2ccccc2c1Cl | 24.3
Cn1nc([N+](=O)[O-])nc1Oc1ccccc1 | -5.63
COC(=O)c1ccncc1C(=O)Nc1ccc(Oc2ncc(C(F)(F)F)cc2Cl)cc1 | -5.09

SMILES | hERG current change (%, negative = inhibition) at 10uM [%]
CCCCNc1c(-c2ccc(OC)c(SC3CCCCC3)c2)nc2cc(C)ccn12.O=C(O)C(F)(F)F | 12.6
Cc1ccc(NC(=O)[C@@H](C)NC(=O)[C@@H]2Cc3ccccc3CN2)cc1 | -14.9
C#Cc1ccc([C@@H]2C=C(C(=O)Nc3ccccc3)O[C@H](OCC)[C@H]2CCCO)cc1 | -22.2
Cn1c(=O)cc(SCC(=O)NCCN2CCN(c3ccccc3F)CC2)c2cc(Cl)ccc21 | -54.1
COc1ccc(CCN2C(=O)CSC2c2cccc([N+](=O)[O-])c2)cc1OC (stereo not drawn) | -3.39
Cc1nn(C)c(C)c1NC(=O)c1cnn2c(C(F)F)cc(-c3ccccc3)nc12 | 40.4
CS(=O)(=O)N1CCC(C(=O)Nc2cccc(C(F)(F)F)c2)CC1 | -14.2
N#Cc1ccc(N2CCCNCC2)nc1 | -88.5
O=C(CSc1ccc2nnc(-c3ccccn3)n2n1)Nc1ccc2c(c1)OCO2 | -33.7
Cc1ccc(C(=O)Nc2cccnc2)cc1Cl | 4.54
CCC(C)NCCOCCOc1cc(C)c(Cl)c(C)c1.O=C(O)C(=O)O (stereo not drawn) | -59.2
O=C(NCCOc1ccccc1)C1CCC(=O)N(CCc2ccc(Cl)cc2)C1 (stereo not drawn) | -88.2
CCOc1ccc(N2CC(C(=O)NNC(=O)c3ccc(F)cc3)CC2=O)cc1 (stereo not drawn) | -25.4
Cc1cccc(NC(=S)Nc2cccc3ccccc23)c1 | 15.9
CCCc1ccc(C(C)NC(=S)NCc2ccc(F)cc2)cc1 (stereo not drawn) | 18.6
COCCn1c(C)nnc1SCC(=O)NNC(=O)c1ccc(Cl)cc1 | 16.4
CCOC(=O)N1CCN(c2cc(C)nc3nc(C)nn23)CC1 | -32.9
O=C(NCc1ccco1)c1cccn2c(=O)c3sccc3nc12 | -68.4
CCC(=O)N1CCCC(C(=O)c2ccc(-c3ccccc3)cc2)C1 (stereo not drawn) | -19
COc1cc2c3nnc(-c4ccc(F)cc4)c-3cn(Cc3ccc(F)cc3)c2cc1OC | -28.5

SMILES | hERG current change (%, negative = inhibition) at 10uM [%]
CCC(NC(=O)C1CCC1)c1ccccc1 (stereo not drawn) | 12.6
Cc1ccc(-c2ccc(/C=N/N3C(=O)C4C5C=CC(C6CC56)C4C3=O)o2)c([N+](=O)[O-])c1 (stereo not drawn) | -12.5
O=C(OC1CCOC1=O)c1cncc(Br)c1 (stereo not drawn) | -15.7
Cc1c(C(=O)NN2CCOCC2)oc2c1ccc1ccccc12 | 2.24
CCOc1ncccc1C(=O)Nc1cc(S(=O)(=O)N2CCCCC2)ccc1OC | -8.23
COc1ccc(N2C(=S)NC(C)(C)CC2(C)c2ccc(OC(C)=O)cc2OC(C)=O)cc1 (stereo not drawn) | 6.26
CC(C)(C)c1ccc(OCC(O)CN2CCCC2)cc1.Cl (stereo not drawn) | -35.7
CCOC(=O)c1ccc(-[n+]2c(-c3ccccc3)cc(-c3ccccc3)cc2-c2ccccc2)cc1.[O-][Cl+3]([O-])([O-])[O-] | -77.9
COc1ccc(CC(=O)Nc2c(C(=O)N3CCN(c4ccccc4OC)CC3)oc3ccccc23)cc1OC | -24.4
CC(C)N(C)C(=O)CCc1nnc(CCc2c[nH]c3ccccc23)o1 | 6.75
COc1ccc(NC(=O)OCC(C)C)cc1OC | 15.9
CCOC(C(=O)OCCCN(CC)CC)(c1ccccc1)c1ccccc1.Cl | -11.5
Nc1cc(C(=O)N/N=C/c2cccc([N+](=O)[O-])c2)n[nH]c1=O | 7.18
C=CCOc1ccc(/C=N/NC(=O)C(C)Sc2ccccn2)cc1OCC (stereo not drawn) | 20.6
OCC1(Cc2ccccc2F)CCCN(CC2CCCCC2)C1 (stereo not drawn) | -37.7
COc1cccc(OC)c1OCC(O)CN1CCN(c2ccccc2F)CC1.Cl (stereo not drawn) | -12.2
COc1ccc(OC)c(-n2c(-c3cc(-c4ccco4)[nH]n3)n[nH]c2=S)c1 | 1.18
CC[n+]1c(/C=C/N(C)c2ccccc2)oc2ccccc21.O=S(=O)([O-])CCO | 0.826
CN1CCN(c2nc(-c3cccc([N+](=O)[O-])c3)nc3ccccc23)CC1 | -48.4
COc1ccc(S(=O)(=O)N2CCc3ccccc32)cc1C(=O)O | -6.25
